Results published in PubChem BioAssay (NCATS).
Values joined by “and” are separate entries in the source; they are usually repeats but may differ in a detail not shown here. Identical values can stand only once. Inconclusive results are not listed. Active and inactive are the calls of the source. Calls follow the shape of the dose curve; as a rule, active = well fitted curve in the direction sought with a large enough effect; inconclusive = small, poorly fitted or top-dose-only effect, or another doubt; inactive = no such curve, though single readings can be large; an effect the other way counts as inactive or inconclusive.

Key:
[1] = qHTS Screen of the MIPE 4.0 Collection Against Ewings Sarcoma (RDES) (AID 1259252); also: nearly all actives have a fitted effect of over 35% in size; also: potency is read from the fitted curve at half-maximal effect
Outline: (§1)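 Log-phase cells in RPMI with 5% FBS attached for 4 h, then received compounds as a titration for 48 h at 37C, 5% CO2. Viability was read by CellTiter-Glo luminescence and normalized to DMSO and no-cell wells.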

[2] = qHTS Screen of the MIPE 4.0 Collection Against Ewings Sarcoma (TC71) (AID 1259253); also: nearly all actives have a fitted effect of over 40% in size; also: potency is read from the fitted curve at half-maximal effect
Outline: as §1

[3] = qHTS Screen of the MIPE 4.0 Collection Against Ewings Sarcoma (EW8) (AID 1259255); also: nearly all actives have a fitted effect of over 35% in size; also: potency is read from the fitted curve at half-maximal effect
Outline: as §1

[4] = qHTS Screen of the MIPE 4.0 Collection Against Ewings Sarcoma (TC32) (AID 1259256); also: nearly all actives have a fitted effect of over 45% in size; also: potency is read from the fitted curve at half-maximal effect
Outline: as §1

[5] = Identifying Small Molecule Inhibitors of Pancreatic Cancer Stem Cells (A2780, Spheroid) (AID 1259357); details: Potency: A2780 spheroid viability; also: potency is read from the fitted curve at half-maximal effect;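 also: spheroids pre-formed over 14 days in stem cell medium on hydrogel; compound exposure lasted 48 h before the ATP luminescence read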
Outline: (§2)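 Adherent (2D) versus sphere (3D) formats; spheres generated 14 d in SCM beforehand. Compound transferred by pin tool after 4 h, 48 h incubation, CellTiter-Glo endpoint.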

[6] = Identifying Small Molecule Inhibitors of Pancreatic Cancer Stem Cells (SN12C, Adherent) (AID 1259358);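 also: cell survival measured after 48 h of compound exposure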; also: potency is read from the fitted curve at half-maximal effect
Outline: (§3)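 Spheroids grown 14 days in stem cell media on hydrogel-coated nonadherent plates; 2D lines seeded directly. Compounds added after 4 h attachment, 48 h at 37C, 5% CO2; CellTiter-Glo luminescence normalized to DMSO (no inhibition) and no-cell wells (full inhibition).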

[7] = Identifying Small Molecule Inhibitors of Pancreatic Cancer Stem Cells (A278, Adherent) (AID 1259361); also: nearly all actives have a fitted effect of over 35% in size
Outline: as §3

[8] = Identifying Small Molecule Inhibitors of Pancreatic Cancer Stem Cells (Panc1, Adherent) (AID 1259362); details: Potency: viability; also: potency is read from the fitted curve at half-maximal effect
Outline: as §2

[9] = P-glycoprotein substrates identified in KB-8-5-11 adenocarcinoma cell line, qHTS therapeutic library screen (AID 1346987); also: nearly all actives have a fitted effect of over 65% in size; also: potency is read from the fitted curve at half-maximal effect
Outline: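 In this qHTS, P-gp-rich KB-8-5-11 cells received library compounds across a concentration range. Viability was quantified by luminescence after 72 h at 37 degree C.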

[10] = NS1 protein of Zika virus - qHTS assay to identify small molecule inhibitors in human HEK 293 cells (AID 1347053); also: nearly all actives have a fitted effect of over 55% in size; also: potency is read from the fitted curve at half-maximal effect
Outline: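 Readout was TR-FRET using paired anti-NS1 antibodies after 24 h infection of HEK 293 cells with ZIKV MR766 (MOI = 0.5). Compound preceded virus by 1 h; reduced signal reflects lower NS1 expression.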

[11] = Identifying Small Molecule Inhibitors of Pancreatic Cancer Stem Cells (SN12C, Spheroid) (AID 1259360); details: Potency: SN12C spheroid viability; also: potency is read from the fitted curve at half-maximal effect
Outline: as §2

[12] = P-glycoprotein substrates identified in KB-3-1 adenocarcinoma cell line, qHTS therapeutic library screen (AID 1346986);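 also: potency is read from the fitted curve at half-maximal effect; potency is for cytotoxicity meaning loss of cell viability; nearly all actives have a fitted effect of over 60% in size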
Outline: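 Viability by CellTiter-Glo after 72 h compound exposure at 37 degree C, 5% CO2. Cytotoxic call: curve class -1.1 to -2.4, maximum response >50%, AC50 < 10 uM, compared across KB-3-1 and P-gp-overexpressing KB-8-5-11.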

| Structure (SMILES) | Potency [1] | Potency [2] | Potency [3] | Potency [4] | Potency [5] | Potency [6] | IC50 (viability decrease) [7] | Potency [8] | Potency [9] | Potency [10] | Potency [11] | Potency [12] |
| --- | --- | --- | --- | --- | --- | --- | --- | --- | --- | --- | --- | --- |
| O=C(O)Cn1nnc(-c2cc(N3CCC(Oc4cc(F)ccc4Br)CC3)no2)n1 | inactive | inactive | inactive | inactive |  |  |  |  |  |  |  |  |
| CC[C@@H]1C(=O)N(C)c2cnc(Nc3ccc(C(=O)NC4CCC(N5CCN(CC6CC6)CC5)CC4)cc3OC)nc2N1C(C)C (stereo not given in full) | 0.105 µM (active) | 0.118 µM (active) | 0.0743 µM (active) | 0.0662 µM (active) | inactive | 1.32 µM (active) | 0.0209 µM (active) | 0.0105 µM (active) | 372 nM (active) and 326 nM (active) and 231 nM (active) | 0.105 µM (active) |  |  |
| O=C(c1ccc(Nc2nccc(-c3cc4ccccc4s3)n2)cc1)N1CCC(N2CCCC2)CC1 | 18.7 µM (active) | 18.7 µM (active) | 20.9 µM (active) | 20.9 µM (active) |  | 26.4 µM (active) | 18.7 µM (active) |  | 8.33 µM (active) and 16.4 µM (active) and 20.6 µM (active) | 6.62 µM (active) | 23.5 µM (active) | 6.51 µM (active) |
| NC(=O)Nc1cc(-c2cccc(F)c2)sc1C(=O)N[C@H]1CCCNC1 | 0.935 µM (active) | 0.0935 µM (active) | 0.166 µM (active) | 0.0833 µM (active) | 18.7 µM (active) |  | 1.05 µM (active) | 1.48 µM (active) | 14.8 µM (active) and 7.31 µM (active) | 0.264 µM (active) |  |  |
| C[C@]1(CO)CN(c2cc(C(=O)Nc3ccc4c(c3)-c3c(c(C(N)=O)nn3-c3ccc(F)cc3)CC4)c(Cl)cn2)C[C@@]1(C)CO | 14.8 µM (active) | 13.2 µM (active) | 16.6 µM (active) | 13.2 µM (active) | inactive |  |  |  | inactive |  | inactive | 5.8 µM (active) |
| Nc1nc(Nc2ccc(S(N)(=O)=O)cc2)nn1C(=O)c1c(F)cccc1F | 8.33 µM (active) | 5.26 µM (active) | 8.33 µM (active) | 7.43 µM (active) | 4.18 µM (active) |  | 2.64 µM (active) |  | 10.5 µM (active) and 7.31 µM (active) |  |  |  |
| C[C@@H](Oc1cc(-c2cnn(C3CCNCC3)c2)cnc1N)c1c(Cl)ccc(F)c1Cl | 16.6 µM (active) | 14.8 µM (active) | 10.5 µM (active) | 4.18 µM (active) |  | 18.7 µM (active) | 4.18 µM (active) |  | 13.2 µM (active) and 16.4 µM (active) and 11.6 µM (active) |  | 20.9 µM (active) |  |
| Cn1c2cc(S(C)=O)sc2c2cnn(Cc3cccc(N)c3)c(=O)c21 (stereo not given) | inactive | inactive | inactive | inactive |  | inactive | inactive |  | inactive | inactive | inactive |  |
| O=C(Nc1cc(C(F)(F)F)cc(C(F)(F)F)c1)c1cc(Cl)ccc1O | 1.18 µM (active) | 1.05 µM (active) | 2.35 µM (active) | 1.18 µM (active) | 0.526 µM (active) |  |  | 0.0332 µM (active) | 187 nM (active) and 820 nM (active) | 2.64 µM (active) | 0.833 µM (active) |  |
| COC(=O)c1ccc2c(C(=Nc3ccc(N(C)C(=O)CN4CCN(C)CC4)cc3)c3ccccc3)c(O)[nH]c2c1 | 0.148 µM (active) | 0.743 µM (active) | 3.32 µM (active) | 1.48 µM (active) |  |  | 4.69 µM (active) |  |  |  | 18.7 µM (active) |  |
| CCN(CC)CCCCNc1ncc2cc(-c3cc(OC)cc(OC)c3)c(NC(=O)NC(C)(C)C)nc2n1 | 20.9 µM (active) | 16.6 µM (active) | 18.7 µM (active) | 16.6 µM (active) |  | 14.8 µM (active) | 5.26 µM (active) | inactive |  |  |  | 23.1 µM (active) |
| COc1cc2c(Oc3ccc4[nH]c(C)cc4c3F)ncnc2cc1OCCCN1CCCC1 | 23.5 µM (active) | 23.5 µM (active) | 23.5 µM (active) | 16.6 µM (active) |  | 2.35 µM (active) | 16.6 µM (active) |  | 23.5 µM (active) and 18.4 µM (active) | inactive |  | 23.1 µM (active) |
| COc1ccc(CC2SC(=O)NC2=O)cc1C(=O)NCc1ccc(C(F)(F)F)cc1 (stereo not given) | inactive | inactive | inactive | inactive |  | inactive | inactive |  | inactive |  | inactive |  |
| Cc1ccc(C(N)=O)cc1Nc1nccc(-c2cn(C(C)C)c3cnccc23)n1 | 14.8 µM (active) | 8.33 µM (active) | 18.7 µM (active) | 16.6 µM (active) |  | inactive | 8.33 µM (active) |  | 20.6 µM (active) |  |  |  |
| Cc1ccc(S(=O)(=O)Nc2cc(Cl)ccc2C(=O)Nc2nc(-c3ccccc3)cs2)cc1 | 10.5 µM (active) | 13.2 µM (active) | 16.6 µM (active) | 14.8 µM (active) |  | 2.64 µM (active) | 3.72 µM (active) |  |  |  |  |  |
| C=CC(=O)Nc1cccc(Oc2nc(Nc3ccc(N4CCN(C)CC4)cc3OC)ncc2Cl)c1 | 0.0187 µM (active) | 0.0074 µM (active) | 0.0209 µM (active) | 0.0148 µM (active) |  | 23.5 µM (active) |  | inactive |  | 33.2 µM (active) |  |  |
